Data: PubChem BioAssay (NCI)
Where “and” joins values, the source holds several entries; their conditions need not be identical. Equal values may be shown once. The panel holds about 83,000 compounds, 20% with a hit somewhere; the sample as a whole holds those more often.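 Cell lines were cultured in 96-well plates, exposed to a single compound concentration, and assessed for percent growth 48 hours later.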 A number with no mark means an inactive call. Calls of active or inactive are those of the source. How the source made its calls: active means growth percent below 10; inactive means the rest.

How the values were obtained:
Assay in all cases: NCI-60 one-dose screen, 48 h (100 = growth as untreated, 0 = no growth, -100 = all killed)
Details in all cases: 10 µM unless noted
SK-MEL-2 melanoma = system: SK-MEL-2 melanoma
EKVX NSCLC = system: EKVX NSCLC
SN12C renal = system: SN12C renal
UO-31 renal = system: UO-31 renal
TK-10 renal = system: TK-10 renal
ACHN renal = system: ACHN renal
CAKI-1 renal = system: CAKI-1 renal
A498 renal = system: A498 renal
CCRF-CEM leukemia = system: CCRF-CEM leukemia
MOLT-4 leukemia = system: MOLT-4 leukemia
SR leukemia = system: SR leukemia
OVCAR-8 ovarian = system: OVCAR-8 ovarian
OVCAR-5 ovarian = system: OVCAR-5 ovarian
OVCAR-4 ovarian = system: OVCAR-4 ovarian
SK-OV-3 ovarian = system: SK-OV-3 ovarian
IGROV1 ovarian = system: IGROV1 ovarian
OVCAR-3 ovarian = system: OVCAR-3 ovarian
HS 578T breast = system: HS 578T breast
NCI/ADR-RES ovarian = system: NCI/ADR-RES ovarian
RPMI-8226 leukemia = system: RPMI-8226 leukemia

| SMILES | growth (SK-MEL-2 melanoma) | growth (EKVX NSCLC) | growth (SN12C renal) | growth (UO-31 renal) | growth (TK-10 renal) | growth (ACHN renal) | growth (CAKI-1 renal) | growth (A498 renal) | growth (CCRF-CEM leukemia) | growth (MOLT-4 leukemia) | growth (SR leukemia) | growth (OVCAR-8 ovarian) | growth (OVCAR-5 ovarian) | growth (OVCAR-4 ovarian) | growth (SK-OV-3 ovarian) | growth (IGROV1 ovarian) | growth (OVCAR-3 ovarian) | growth (HS 578T breast) | growth (NCI/ADR-RES ovarian) | growth (RPMI-8226 leukemia) |
| --- | --- | --- | --- | --- | --- | --- | --- | --- | --- | --- | --- | --- | --- | --- | --- | --- | --- | --- | --- | --- |
| COc1ccc(CCl)c(C)c1OC | 104% | 104% | 98.2% | 89.7% | 102% | 110% | 101% | 89.5% | 97.3% | 104% | 105% | 99.3% | 100% | 109% | 110% | 104% | 105% | 105% | 105% | – |
| NC1=NC(c2ccccc2)N=C(Nc2ccccc2)N1 (stereo unspecified) | 100% and 84.3% | 79.3% and 90.5% | 98.6% and 99.1% | 105% and 89.7% | 94% and 102% | 97.9% and 84.1% | – | 96.3% and 110% | 49.6% and 95.1% | 65.7% and 71.4% | 2.95% (active) | 97.6% and 101% | 101% and 94.7% | 117% and 62.4% | 94.3% and 67.6% | 110% and 111% | 9.87% (active) and -1.56% (active) | 26.1% and 42.4% | 111% and 109% | 95.5% and 130% |
| N=C(N)N1CCc2ccccc2C1 | 128% | 66% and 97% | 90.8% and 99.6% | 82.8% and 86.8% | 106% and 110% | 101% | 74.5% and 101% | 58.3% | 91.9% | 88.3% and 106% | 75.1% and 93.9% | 89.9% and 103% | 88.4% | 95.4% and 117% | 101% and 107% | 102% | 104% and 101% | – | 92.9% and 114% | – |
| CC(=O)C[n+]1ccccc1Sc1ccc(Cl)cc1 | 132% | 103% | 49.5% | 60.5% | 104% | 113% | 90.9% | 76.4% | -9.4% (active) | 18.9% | 57.4% | 92.8% | 148% | 93.7% | 109% | 101% | 100% | 84.3% | 111% | – |
| NCCCCCC(=O)O | 110% [middle of 4 runs] | 109% [middle of 4 runs] | 107% [middle of 4 runs] | 89.3% [middle of 4 runs] | 115% and 104% and 98.9% | 103% [middle of 4 runs] | 94% [middle of 4 runs] | – | 101% and 90.4% and 108% | 105% and 88.6% and 108% | 108% and 79.8% and 111% | 103% [middle of 4 runs] | 98.2% [middle of 4 runs] | 116% and 103% | 103% [middle of 4 runs] | 116% and 101% | – | 110% [middle of 4 runs] | 109% [middle of 4 runs] | 99.6% and 94.5% |
| O=c1[nH]nnc2cc(Cl)ccc12 | 121% and 144% | 105% and 97.3% | 105% and 100% | 70.5% and 76.3% | 99.3% and 105% | 97.6% and 101% | 92.2% and 95.8% | 106% | 114% and 103% | 104% and 95.9% | 117% and 102% | 95.2% and 98.2% | 103% and 96.5% | 124% and 98.8% | 114% and 117% | 104% and 116% | 100% and 123% | 126% and 123% | 106% and 97.5% | – |
| CCN(CC)CCO/N=C1\CC(c2ccc(OC)c(OC)c2)Oc2ccccc21 (stereo unspecified) | 104% | 96.3% | 99.1% | 71.7% | 86.9% | 101% | 83.3% | 112% | 93% | 90.6% | 98.5% | 102% | 95.4% | 96.5% | 96.5% | 88.8% | 111% | 90.3% | 89.6% | – |
| CC(C)(C(=O)c1cccnc1)c1cccnc1 | 101% and 99.7% | 102% and 124% | 96.1% and 113% | 77.5% and 93.4% | 103% and 110% | 97.3% and 111% | – | 73.3% and 130% | 91.8% | 96.3% and 126% | 84.7% | 106% and 104% | 93.5% and 94.5% | 110% and 118% | 109% and 115% | 107% and 103% | 112% and 118% | 94.8% and 110% | 106% and 67.8% | 97% and 92.1% |
| CC1OS(=O)OC1C (stereo unspecified) | 91.4% and 111% | 100% | 95.8% and 95.4% | 96.1% | 99.8% and 107% | 91.9% and 103% | – | 101% and 105% | 96.2% | 81% and 113% | 93.5% | 101% and 97.9% | 102% and 97.6% | 104% and 100% | 99.6% and 118% | 105% | 103% and 106% | 98.3% | 107% and 99.7% | 105% and 106% |
| OCCCc1ccccc1 | 106% | 110% | 96.5% | 72.6% | 108% | 106% | 104% | 110% | 108% | 111% | 132% | 104% | 97% | 112% | 97.6% | 82.4% | 109% | 106% | 108% | – |
| CNc1ccc(O)cc1 | 110% and 118% | 80.1% | 103% | 82.4% and 95.4% | 144% and 121% | 92.6% and 112% | 105% and 104% | 90.9% and 68.1% | 101% and 110% | 110% and 129% | 126% | 96.7% and 106% | 114% and 107% | 94.5% and 106% | 105% and 108% | 135% and 119% | 113% and 114% | 115% and 142% | 114% and 102% | – |
| COC(=O)c1nc(N)nc(C(=O)OC)c1C(=O)c1ccc(F)cc1 | 105% | 104% | 103% | 92.4% | 109% | 116% | 96.1% | 120% | 106% | 156% | 112% | 107% | 114% | 110% | 108% | 111% | 116% | 102% | 109% | – |
